In PubChem BioAssay (NCI):
This is part of a sample that, as a whole, favours compounds with a hit. Of some 79,000 tested, about 15% had one in any assay. A number with no mark means an inactive call. Activity calls are given as the source filed them. Cut-off read from the data, not from the text of the source: active = growth inhibition above about 70%; inactive = the rest.

experiment: NCI Yeast Anticancer Drug Screen. Data for the cln2 rad14 strain (AID 165);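 note: 0% = growth equal to vehicle treated cultures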; settings: S. cerevisiae cln2 rad14 strain, at 50.0 µM, stronger effect = higher value
How it was run: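 Yeast strain cln2 rad14, bearing defects in cell cycle control and DNA repair, serves as the test system; values reflect growth inhibition compared with vehicle.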

For `CCC[CH2][Sn]1([CH2]CCC)[O]C(=O)CN=Cc2c(ccc3ccccc23)[O]1`, the growth inhibition was 92.6% (active).
In the case of `Cc1cc2cc3c(c(C(=O)O)c2o1)C(=O)c1ccc2ccccc2c1C3`, the growth inhibition is reported as 99.2% (active).
For `Nc1ccc(S(=O)(=O)O)c2cccc(S(=O)(=O)O)c12`, the growth inhibition was 71.9% (active).
With `Cn1c2ccccc2c2nnc(N/N=C/c3ccccn3)nc21` the growth inhibition was 96.2% (active).
For `C/C(=N/Nc1ccccc1)C(=O)O`, the growth inhibition was 98% (active).
For `CCCCCCCCCCCCCCOC(=O)C(N)Cc1ccc(O)cc1` (configuration not stated), the growth inhibition was 95.1% (active).
With `O=C(O)/C(Cl)=C(\Cl)C(=O)Nc1cccc(C(F)(F)F)c1` the growth inhibition was 99.3% (active).

Compared with `Oc1ccc(/C=N/NC(=S)Nc2ccccc2)nc1`, `CCC(=O)Sc1ccccc1C(=O)Nc1ccc(Cl)cc1` is lower in growth inhibition: 68.7% for the first, 53.1% for the second.

First: CN(C)COC(=S)SCN(C)C
Second: CCOC(=O)c1ccc([N+](=O)[O-])o1
The growth inhibition of the first is higher: 52.9% for the first, 28.3% for the second.

Compared with `O=C1CC(=S)NC(=S)N1`, `CCC1CCC(CC)C1=O` (configuration not stated) is higher in growth inhibition: -26% for the first, 36.5% for the second.

Going from `O=[N+]([O-])c1cc(I)c(O)c(/C=N/NS(=O)(=O)c2ccc(Cl)cc2)c1` to `Cc1ccc(NC(=O)c2cc3ccccc3c(N=Nc3cc(S(=O)(=O)O)ccc3O)c2O)c(C)c1`, the growth inhibition falls from 62.2% to 59.9%.

Compared with `Cc1cc(O)c2c(c1)C(=O)c1c(c(O)cc(O)c1-c1c(O)cc(O)c3c1C(=O)c1cc(C)cc(O)c1C3=O)C2=O`, `COc1cccc(CC2N(S(=O)(=O)c3ccc(C)cc3)CCC23C(=O)Nc2ccccc23)c1OC` (configuration not stated) is lower in growth inhibition: 58.1% for the first, 39% for the second.

Going from `Cc1occc1C(=S)Nc1ccc(Cl)c(C(=O)OCC(C)C)c1` to `O=C(Nc1ccc(S(=O)(=O)NC2CCCCC2)cc1)OCc1ccccc1`, the growth inhibition falls from 57.6% to 30.7%.

Going from `C#CC(NCCC(C)CC(C)(C)C)C(C)C` (configuration not stated) to `CCCCCCCNc1ccc2c(cc1=O)C(NC(C)=O)CCc1cc(OC)c(OC)c(OC)c1-2` (configuration not stated), the growth inhibition rises from 21.4% to 30.8%.

With `NC1CCCCC1N.O=S(=O)([O-])CCCN1CCN(CCO)CC1.O=S(=O)([O-])CCCN1CCN(CCO)CC1.[Pt+4]` the growth inhibition was -15.8%.

experiment: NCI Yeast Anticancer Drug Screen. Data for the bub3 strain (AID 167); settings: S. cerevisiae bub3 mutant strain, at 5.0 µM (retest, dose inferred, filed as 0.5), stronger effect = higher value
How it was run: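 Whole-cell yeast assay. The mutant strain was incubated with compounds, and growth inhibition was determined by comparison with vehicle-treated cells.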

Going from `CCCNC(=O)OCc1ccc(NCCN(CC)CC)c2c(=O)c3ccccc3sc12` to `CCC[CH2][Sn]1([CH2]CCC)[O]C(=O)CN=Cc2c(ccc3ccccc23)[O]1`, the growth inhibition rises from 14% to 53%.

Going from `COc1cc(C(c2cc3c(cc2O)OCO3)N2CCCCC2)cc(OC)c1OC` (configuration not stated) to `CCCCCCCNc1ccc2c(cc1=O)C(NC(C)=O)CCc1cc(OC)c(OC)c(OC)c1-2` (configuration not stated), the growth inhibition rises from -1% to 4%.

First: Cc1cc2c(cc1Cl)Sc1nnc(C)n1S2(=O)=O
Second: Cc1cc([N+](=O)[O-])cc(Cl)c1O
The growth inhibition of the first is higher: -12% for the first, -21% for the second.

First: O=C(Oc1cccc2cccnc12)c1ccccc1
Second: N#CC1Oc2ccccc2N1C(=O)c1ccccc1 (configuration not stated)
The growth inhibition of the first is higher: 28% for the first, -8% for the second.

Compared with `CCCCCCN(CCCCCC)CCC(=O)c1ccc2cc(Br)c3ccccc3c2c1`, `CCCCCCCCCCCCCCOC(=O)C(N)Cc1ccc(O)cc1` (configuration not stated) is lower in growth inhibition: 20% for the first, 3% for the second.

Going from `Cc1c2cc(Cl)ccc2cc2c1ccc1ccccc12` to `Cc1cc2cc3c(c(C(=O)O)c2o1)C(=O)c1ccc2ccccc2c1C3`, the growth inhibition rises from -6% to 14%.

First: O=C1OC(CCCl)(c2ccccc2)CC1CN1CCOCC1 (configuration not stated)
Second: O=C1C2=Cc3ccccc3CCN2c2ccccc21
The growth inhibition of the first is higher: 30% for the first, 2% for the second.

Going from `CCOC(=N)CCCSSc1ccc(N=[N+]=[N-])cc1` to `CCOC(=O)c1ccc([N+](=O)[O-])o1`, the growth inhibition rises from -7% to 7%.

Going from `Cc1[nH]c2ccccc2c1/C=C1\C(=O)C2CCC1C2` (configuration not stated) to `O=C(O)c1ccc2c3c(ncnc13)-c1ccccc1C2=O`, the growth inhibition rises from -16% to 36%.

First: Nc1nc(N)c2nc(CNc3ccc(C(=O)NC(CCC(=O)O)C(=O)O)cc3)cnc2n1 (configuration not stated)
Second: CCC(=O)Sc1ccccc1C(=O)Nc1ccc(Cl)cc1
The growth inhibition of the first is lower: 0% for the first, 22% for the second.

Going from `COc1ccccc1OC(=O)Oc1ccccc1OC` to `COc1cccc(CC2N(S(=O)(=O)c3ccc(C)cc3)CCC23C(=O)Nc2ccccc23)c1OC` (configuration not stated), the growth inhibition falls from 1% to -3%.

First: NNC(=O)c1c(SCc2ccccc2)nc2c3ccccc3ccn12
Second: Cn1c2ccccc2c2nnc(N/N=C/c3ccccn3)nc21
The growth inhibition of the first is higher: 33% for the first, 13% for the second.

First: Cc1c(Cl)cccc1N=NC(=O)NNc1cccc(Cl)c1C
Second: Cc1ccc(NC(=O)c2cc3ccccc3c(N=Nc3cc(S(=O)(=O)O)ccc3O)c2O)c(C)c1
The growth inhibition of the first is lower: -12% for the first, 50% for the second.

Going from `Oc1ccc(/C=N/NC(=S)Nc2ccccc2)nc1` to `C/C(=N/Nc1ccccc1)C(=O)O`, the growth inhibition falls from 11% to 6%.

First: O=C1CC(=S)NC(=S)N1
Second: CCC1CCC(CC)C1=O (configuration not stated)
The growth inhibition of the first is lower: -2% for the first, 2% for the second.

First: O=[N+]([O-])c1cc(I)c(O)c(/C=N/NS(=O)(=O)c2ccc(Cl)cc2)c1
Second: Nc1ccc(S(=O)(=O)O)c2cccc(S(=O)(=O)O)c12
The growth inhibition of the first is lower: -6% for the first, 0% for the second.

Going from `Cc1cc(O)c2c(c1)C(=O)c1c(c(O)cc(O)c1-c1c(O)cc(O)c3c1C(=O)c1cc(C)cc(O)c1C3=O)C2=O` to `Cc1occc1C(=S)Nc1ccc(Cl)c(C(=O)OCC(C)C)c1`, the growth inhibition rises from 17% to 30%.

First: C#CC(NCCC(C)CC(C)(C)C)C(C)C (configuration not stated)
Second: NC1CCCCC1N.O=S(=O)([O-])CCCN1CCN(CCO)CC1.O=S(=O)([O-])CCCN1CCN(CCO)CC1.[Pt+4]
The growth inhibition of the first is higher: -14% for the first, -24% for the second.

In the case of `CCNCCNc1cc(O)c2c(c1O)C(=O)c1ccccc1C2=O`, the growth inhibition is reported as 96% (active).
With `CN(C)COC(=S)SCN(C)C` the growth inhibition was 96% (active).
For `O=C(Nc1ccc(S(=O)(=O)NC2CCCCC2)cc1)OCc1ccccc1`, the growth inhibition was 99% (active).
In the case of `O=C(O)/C(Cl)=C(\Cl)C(=O)Nc1cccc(C(F)(F)F)c1`, the growth inhibition is reported as 88% (active).
